Most compounds without a hit are left out; they make up all but 2.6% or so of the library.
FID counter: fluorescent intercalator displacement, NS3 helicase counter-screen. DNA fluorescent intercalator displacement, fluorescence. inhibition, % at 7.9 µM. 290,000 compounds, 0.17% hits. AID 1845; in the data active = inhibition above about 37%;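 note: 0% = vehicle and 100% = reference compound; higher means more ethidium bromide displaced from hairpin DNA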
IEC-6 tox: kills IEC-6 intestinal cells in KLF5 counter-screen; AID 1825; 290,000 compounds, 0.78% hits; inhibition, % at 5 µM; IEC-6 cytotoxicity, luminescence viability;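 note: 0% = plate median of test compound wells and 100% = cytotoxic reference compound wells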
GPR7 antag: antagonists of human GPR7 (neuropeptides B/W receptor 1); P48145; GPR7-expressing cells, fluorescence antagonist assay; inhibition, % at 4.4 µM; 290,000 compounds, 1.1% hits; in the data active = inhibition above about 16%, passing the limit was not always enough;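 note: cells stimulated with the agonist NPW; 0% = agonist with vehicle and 100% = vehicle without agonist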
Target sequence (P48145 whole entry, looked up): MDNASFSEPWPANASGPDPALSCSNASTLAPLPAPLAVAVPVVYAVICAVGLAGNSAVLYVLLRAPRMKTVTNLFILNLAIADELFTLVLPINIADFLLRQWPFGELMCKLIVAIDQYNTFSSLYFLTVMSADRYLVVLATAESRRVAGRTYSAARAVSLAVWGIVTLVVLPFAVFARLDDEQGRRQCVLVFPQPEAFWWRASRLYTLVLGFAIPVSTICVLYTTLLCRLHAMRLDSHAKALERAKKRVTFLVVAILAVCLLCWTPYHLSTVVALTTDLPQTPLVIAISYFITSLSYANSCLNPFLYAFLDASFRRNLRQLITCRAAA
KLF5 inhibitor: kruppel-like factor 5 inhibition | DLD-1 KLF5 promoter-luciferase reporter, luminescence | inhibition, % at 5 µM | 290,000 compounds, 0.23% hits | AID 1700;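 active = inhibition above a per-plate limit of that plate's mean compound inhibition plus 3 SD, cut at about 60% in these data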;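 note: 0% = DMSO wells and 100% = LY294002 at 200 µM; higher means less KLF5 promoter-driven luciferase light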
Ba/F3 V617F tox: lowers viability of Ba/F3 cells expressing EpoR and JAK2V617F | ATP luminescence | inhibition, % at 5.6 µM | 220,000 compounds, 1.1% hits | AID 1446;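 active = inhibition above the campaign mean plus 3 SD over all tested compounds, cut at about 24% in these data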;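 note: cytokine-independent growth of Ba/F3 cells driven by EpoR plus mutant JAK2; 0% = DMSO-treated cells and 100% = JAK inhibitor I control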
BaF3 tox: parental Ba/F3 viability inhibition as JAK2V617F counter-screen. inhibition, % at 5.6 µM. CellTiter-Glo ATP luminescence. 220,000 compounds, 1.1% hits. AID 1486;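 active = inhibition above a per-campaign cutoff, the mean inhibition of all tested compounds plus 3 SD, cut at about 27% in these data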;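 note: 0% = DMSO wells and 100% = JAK Inhibitor I control wells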
GPR7 antag cf: confirmation of human GPR7 antagonists. GPR7-expressing cells, calcium fluorescence antagonist mode. 2,400 compounds, 52% hits. inhibition, % at 4.4 µM. AID 1952. shares compounds with GPR7 antag; in the data active = inhibition above about 24%;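 note: stimulated with the GPR7 agonist NPW; 0% = agonist plus vehicle and 100% = vehicle alone without agonist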
MCHR1 antagonist: counter-screen for GPR7 antagonists: antagonists of human MCHR1. 2,400 compounds, 62% hits. AID 2148. shares compounds with GPR7 antag. MCHR1-expressing cells, fluorescence antagonist assay. inhibition, % at 4.4 µM;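 note: 0% = vehicle with agonist and 100% = vehicle without agonist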
Active calls of the source: *; · = not tested or not shown; ! = not active in a repeat. Cut-off read from the data, not from the text of the source, unless noted: active = inhibition above about 22%; inactive = the rest.

SMILES	FID counter	IEC-6 tox	GPR7 antag	KLF5 inhibitor	Ba/F3 V617F tox	BaF3 tox	GPR7 antag cf	MCHR1 antagonist
C/C(=N\NC(=O)c1cc(-c2cccs2)nc2ccccc12)c1ccccn1	-6	2	-16	-1	4	7	·	·
CNC(=S)N(CCc1c(C)[nH]c2ccc(C)cc12)Cc1ccco1	-7	3	4	1	-4	4	·	·
Cc1ccc(NC(=O)Nc2ccc3c(c2)N(C)C(=O)CS3)cc1C	-15	6	10	-9	2	5	·	·
Cc1cc2nc3c(=O)[nH]c(=O)[nH]c3nc2c([N+](=O)[O-])c1N	2	-25	25*	-16	-3	-2	13	4
CCOc1cc(S(=O)(=O)Nc2cc(C)cc(C)c2)ccc1Cl	-5	-4	-14	-29	-2	4	·	·
O=C1COc2ccc(C(=O)COC(=O)Cn3cnc4ccccc43)cc2N1	-6	-1	24*	-12	0	7	-4	2
O=C(COc1ccccc1-c1ccccc1)N/N=C/c1cccc2ccccc12	-7	12	2	5	2	4	·	·
COCCCNC(=S)N(Cc1ccccc1)Cc1ccccc1	-9	9	-4	-3	1	6	·	·
O=C(Nc1ccc(N2CCN(C(=O)c3ccccc3)CC2)cc1)c1ccc(Br)o1	-33	8	38*	12	0	5	39*	32*
O=C(CSc1ccccc1)Nc1ccc2c(c1)OCCO2	-15	-2	-5	-151	·	·	·	·
COc1ccc(N(C)S(=O)(=O)c2cccc(C(=O)NC3CCC(C)CC3)c2)cc1 (configuration not stated)	-26	1	40*	-11	-3	-3	36*	48*
N#Cc1ccc(NC(=O)Cn2c3[n+](c4ccc(C(F)(F)F)cc42)CCCCC3)cc1	18	-6	10	-41	2	9	·	·
Cc1[nH]c(=O)[nH]c(=O)c1S(=O)(=O)NCCOC12CC3CC(CC(C3)C1)C2	-3	-2	-13	-22	-3	2	·	·
O=C(COC(=O)/C=C/c1ccco1)NCc1ccccc1	-11	-1	27*	-14	-1	3	-7	-2
COc1nccc(C(F)(F)F)c1C(=O)NC(=O)Nc1ccccc1	-14	0	-2	-3	0	-1	·	·
COc1cc(-c2n[nH]c(=S)n2/N=C/c2cccn2C)cc(OC)c1OC	-26	0	80*	9	0	-3	88*	74*
CC(=O)Nc1ccc(N(C(=O)c2ccco2)C(C(=O)NC2CCCC2)c2cccs2)cc1 (configuration not stated)	-10	1	-3	12	-5	0	·	·
COc1ccccc1NS(=O)(=O)c1cc(NC(=O)Nc2cccc(C)c2)ccc1N1CCCCC1	4	-15	-14	-18	1	8	·	·
CC(=O)Nc1ccc(S(=O)(=O)N2CCN(C(=O)c3ncoc3-c3ccccc3F)CC2)cc1	-11	-2	-1	-6	·	·	·	·
O=C(CCN(CCO)Cc1ccccc1)Nc1ccc(Br)cc1	13	-2	24*	-2	1	1	24*	7
O=C(c1ccco1)N1CCC(c2nc(-c3ccccc3Cl)no2)CC1	-19	-4	28*	-38	-1	4	0	1
C=CCSc1nsc(N)n1	5	-2	-2	-14	-5	-2	·	·
Cc1cccc2cc(CN(CC3CCCO3)C(=O)c3cccnc3)c3nnnn3c12 (configuration not stated)	-8	-2	6	14	-5	5	·	·
O=c1[nH]c(C2CCN(S(=O)(=O)c3ccccc3)CC2)nc2c1nnn2Cc1cccc(Cl)c1	-35	-3	25*	8	·	·	8	-8
CCc1ccc(Nc2n[n+](-c3ccccc3)c(-c3ccc(N(CC)CC)cc3)s2)cc1	-4	1	62*	-45	·	·	88*	83*
SMILES	FID counter	IEC-6 tox	GPR7 antag	KLF5 inhibitor	Ba/F3 V617F tox	BaF3 tox	GPR7 antag cf	MCHR1 antagonist
CC(=O)c1cc2c(cc1NC(=O)CCn1cccc1)OCO2	-6	-3	-3	-14	0	8	·	·
CC(NCCC(Cc1ccccc1)c1ccco1)c1ccccc1 (configuration not stated)	13	3	24*	-4	1	2	41*	50*
Cc1ccccc1OCCn1cnc2cc([N+](=O)[O-])ccc2c1=O	1	-7	26*	-21	0	8	27*	55*
CC(C)CN1CCCC(N2CCN(c3cccc(Cl)c3)CC2)C1 (configuration not stated)	8	0	27*	-47	·	·	-6	0
CCOc1ccccc1CNC(=O)c1cc2occc2n1C	-13	4	24*	7	6	11	16	15
CC(C)(C)c1ccc(C(=O)N2CCC(C(=O)c3ccccc3)CC2)cc1	-44	4	41*	-14	·	·	39*	38*
Cc1ccccc1C(=O)N1CCN=C1SCc1ccc([N+](=O)[O-])cc1	6	8	41*	-17	-7	-4	26*	29*
Cc1cccc(N(C)C(=O)COc2cc(=O)n(C)c3ccccc23)c1	-26	-3	64*	-13	-5	2	-2	6
CC(=O)c1ccc(NC(=O)CNCC(c2ccccc2)N(C)C)cc1 (configuration not stated)	11	2	-11	-22	2	7	·	·
Cc1cc(C)nc(CCNC(=O)c2cc(COc3ccccc3)on2)n1	-27	-5	27*	-38	·	·	3	-1
Cc1cc(N(C)Cc2ccccc2)nc(-c2ccccc2)n1	-1	2	-15	-15	-2	3	·	·
CCOC(=O)/C(=C/Nc1ccc(F)cc1)[N+](=O)[O-]	-3	-2	-9	-3	-5	-4	·	·
CCCC(=O)Nc1nc(-c2ccc(OC)cc2)cs1	-9	-2	22*	-105	-1	2	24*	36*
O=C(Cn1nc([N+](=O)[O-])nc1Br)NC(c1ccccc1)c1ccccc1	16	-2	34*	8	-4	2	12	14
c1ccc(Cn2nnc3c(N4CCC5(CC4)OCCO5)ncnc32)cc1	-16	4	7	-2	-1	12	·	·
COc1ccc(-c2csc3ncnc(Cl)c23)cc1	-5	-1	-5	-23	-4	-2	·	·
CN(C)c1ccc(Nc2ccc([N+](=O)[O-])cn2)cc1	12	5	24*	-104	·	·	41*	19
Cc1ccc(S(=O)(=O)Nc2cc(S(=O)(=O)N3CCCCC3)ccc2N2CCOCC2)cc1	12	3	33*	0	-6	0	0	0

Screening data: PubChem, The Scripps Research Institute Molecular Screening Center
